Screening data (PubChem BioAssay)
A selection: hits, their analogues and other compounds. The true share with any hit is near 4.5%.
CSC inhib – cancer stem cell viability inhibitors, primary screen, luminescence | cancer stem cell-like cells viability | inhibition, % at 7.5 µM | actives 1.1% (n = 300,000); in the data active = inhibition above about 75%; tested in HMLE shEcad cells
Mdm2 MdmX PPI – inhibitors of human Mdm2-MdmX association, primary screen, cell-based, luminescence, split luciferase, SaOS-2, uHTS | Protein Mdm4 (Homo sapiens) + E3 ubiquitin-protein ligase Mdm2 (Homo sapiens), … | actives 3% (n = 330,000) | SaOS-2 split-luciferase Mdm2/MdmX complementation | AID 485346, 2010 | inhibition, % at 8 µM;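 active = inhibition of at least 50% at 8 µM in the primary screen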
Target sequence (O15151 whole entry, looked up): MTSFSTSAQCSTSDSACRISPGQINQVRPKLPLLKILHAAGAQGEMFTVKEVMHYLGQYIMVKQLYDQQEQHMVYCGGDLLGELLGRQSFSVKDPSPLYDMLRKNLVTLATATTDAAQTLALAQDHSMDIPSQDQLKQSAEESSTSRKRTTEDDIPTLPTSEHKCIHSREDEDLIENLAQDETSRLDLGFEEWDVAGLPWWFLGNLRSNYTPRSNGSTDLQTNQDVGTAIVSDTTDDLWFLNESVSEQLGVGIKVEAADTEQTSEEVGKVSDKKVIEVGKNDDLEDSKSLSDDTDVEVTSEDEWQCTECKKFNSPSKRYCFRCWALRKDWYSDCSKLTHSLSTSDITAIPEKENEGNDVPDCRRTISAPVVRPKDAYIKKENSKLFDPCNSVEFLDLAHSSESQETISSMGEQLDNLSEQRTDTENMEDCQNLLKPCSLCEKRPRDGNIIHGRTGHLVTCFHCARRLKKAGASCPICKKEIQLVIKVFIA
Target sequence (Q00987 whole entry, looked up): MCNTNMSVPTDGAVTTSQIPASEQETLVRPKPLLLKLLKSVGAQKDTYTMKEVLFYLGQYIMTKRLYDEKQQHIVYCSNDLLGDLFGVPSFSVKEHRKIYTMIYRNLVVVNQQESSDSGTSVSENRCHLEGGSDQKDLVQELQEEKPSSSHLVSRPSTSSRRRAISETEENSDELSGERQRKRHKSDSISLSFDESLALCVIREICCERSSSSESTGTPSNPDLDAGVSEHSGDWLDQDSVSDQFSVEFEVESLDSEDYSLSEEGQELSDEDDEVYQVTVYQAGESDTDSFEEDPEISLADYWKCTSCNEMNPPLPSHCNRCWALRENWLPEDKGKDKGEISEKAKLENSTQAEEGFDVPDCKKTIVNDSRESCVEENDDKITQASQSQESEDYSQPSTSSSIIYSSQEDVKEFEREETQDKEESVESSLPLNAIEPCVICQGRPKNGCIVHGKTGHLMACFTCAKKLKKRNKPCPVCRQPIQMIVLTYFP
697 NFkB inh – inhibitors of PMA/ionomycin-induced NF-kB reporter, 697 cells, primary screen, B-cell NF-kB inhibitor project, cell-based, luminescence, uHTS | 697 B-cell NF-kB luciferase reporter, 16 h | AID 435022, 2010 | actives 0.33% (n = 330,000) | inhibition, % at 4 µM; in the data active = inhibition above about 35%
Jurkat NFkB inh – inhibitors of induced NF-kB luciferase reporter, primary screen, TCR NF-kB activation inhibitor project, cell-based, luminescence, uHTS; Jurkat, PMA/ionomycin-induced NF-kB luciferase reporter; inhibition, % at 4 µM; actives 0.53% (n = 330,000); in the data active = inhibition above about 50%
Gli-Sufu antag – Gli-Sufu pathway antagonists, primary screen, luciferase luminescence, Sufu-KO-LIGHT cells, uHTS; Sufu-KO-LIGHT fibroblasts, Gli luciferase reporter luminescence; inhibition, % at 5 µM; actives 0.74% (n = 340,000);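 active = inhibition above about 55%, limit read from the data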
aSyn 5UTR inh – MLPCN primary screen, SNCA 5' untranslated region; alpha-synuclein 5'UTR reporter, inhibitor activity; inhibition, % (tested at 7.5 µM); actives 0.82% (n = 300,000); in the data active = inhibition above about 60%;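 note: H4 neuroglioblastoma cells stably carrying SNCA 5'UTR luciferase fusion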
Mdm2 MdmX conf – Mdm2-MdmX complex disruptors, retested hits, confirmation, luminescence, single concentration; shares compounds with Mdm2 MdmX PPI; Mdm2-MdmX binding, luminescent assay; inhibition, % at 8 µM; actives 55% (n = 10,000); AID 489028, 2010; in the data active = inhibition above about 40%
FLuc counter – full-length luciferase signal inhibition, confirmation, counter-screen for Mdm2/MdmX interaction inhibitor project, cell-based, single concentration, SaOS-2; shares compounds with Mdm2 MdmX PPI; SaOS-2 full-length luciferase counterscreen, luminescence; inhibition, % at 8 µM; actives 77% (n = 6,200); AID 504607, 2011;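 active = mean inhibition at 8 µM reaching about 37%, which flags the compound as non-specific, limit read from the data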;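 note: p53-null SaOS-2 cells with luciferase driven by a doxycycline-inducible promoter; compound on cells about two nights before reading with doxycycline added after day one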
Each line names hits and unclear results; the compound was inactive in the other large screens (follow-up assays come after a bar, where shown).

COC(=O)c1cc(O)cc(OC)c1C(=O)c1c(O)cc(C)cc1O	none
COC(=O)c1cc(=O)n(Cc2ccco2)c(=Nc2ccc(F)cc2)s1	Mdm2 MdmX PPI 58 | Mdm2 MdmX conf inactive
COc1ccccc1-c1sc2cc3c(cc2c1-c1ccc(OCCN2CCOCC2)cc1)OCO3	none (no result: CSC inhib, Jurkat NFkB inh, aSyn 5UTR inh)
O=[N+]([O-])c1ccc2nc(-[n+]3c(-c4ccccc4)cc(-c4ccccc4)cc3-c3ccccc3)[nH]c2c1	Mdm2 MdmX PPI 81 | Mdm2 MdmX conf 62 | FLuc counter 57
COc1ccc(OC)c(Nc2nc(N)nc(CCl)n2)c1	Mdm2 MdmX PPI 82 | Mdm2 MdmX conf 84 | FLuc counter 41
Cc1cc2occ(CC(=O)NCc3cccs3)c2cc1C(C)C	none
CCOC(=O)CSc1cccc2cccnc12	Mdm2 MdmX PPI 77.3 | Mdm2 MdmX conf inactive
Cc1cc(C2N=C(N)Nc3nc4ccccc4n32)c(C)n1-c1ccccc1Cl (stereo not drawn)	none
CC(C)CSc1oc(-c2ccco2)nc1S(=O)(=O)c1ccccc1	none
Cc1ccc(CNCC(O)(c2ccccc2)c2ccc(Cl)cc2)cc1 (stereo not drawn)	none (no result: CSC inhib, Mdm2 MdmX PPI, 697 NFkB inh, Jurkat NFkB inh)
CSc1nnnn1-c1ccc(Cl)cc1	none
O=C(CCCN1C(=O)/C(=C/c2cccs2)SC1=S)Nc1cccnc1	none
Cc1ccc(-c2nn(-c3ccccc3)cc2/C=C(\C#N)C(=O)NCc2ccccc2)cc1	Mdm2 MdmX PPI 75 | Mdm2 MdmX conf 44 | FLuc counter 85
Cc1cccc(N2CCN(C(=O)Cc3cn(C)c4ccccc34)CC2)c1C	Mdm2 MdmX PPI 53.5 | Mdm2 MdmX conf 43.0 | FLuc counter 54.8
COc1cc(/C=C2\SC(N)=NC2=O)ccc1OCC(=O)Nc1ccc(C)cc1	Mdm2 MdmX PPI 56.5 | Mdm2 MdmX conf inactive
CCN(C(=O)CSc1nnc(SC)s1)c1c(N)n(Cc2ccccc2)c(=O)[nH]c1=O	none (no result: aSyn 5UTR inh)
CCOC(=O)N1C=CC=C[C@@H]2[C@@H](N3C(=O)c4ccccc4C3=O)C(=O)N21	none
CC(C)(C)OC(=O)N1CCC2(CC1)Oc1ccc(F)cc1C(=O)C21CC(c2ccc(Cl)cc2)=NO1 (stereo not drawn)	none (no result: Gli-Sufu antag)
O=C(c1ccc(Cn2c(=O)[nH]c3ccccc3c2=O)cc1)N1CCN(c2ccc(Cl)cc2)CC1	Mdm2 MdmX PPI 65.0 | Mdm2 MdmX conf inactive
CCOC(=O)N1CCN(C(=O)c2ccc(Cn3c(=S)[nH]c4ccc(Br)cc4c3=O)cc2)CC1	Mdm2 MdmX PPI 55.2 (no result: Gli-Sufu antag) | Mdm2 MdmX conf inactive
COC(=O)c1ccc(N2CCC(c3cc(-c4ccc(OC)cc4)n[nH]3)CC2)c([N+](=O)[O-])c1	none
O=C(NC(=S)Nc1nc2c(s1)CSc1ccccc1-2)c1ccccc1	Mdm2 MdmX PPI 68.1 | Mdm2 MdmX conf inactive
CC(C)[C@]1(c2ccc(Cl)cc2)ON(c2ccccc2C(F)(F)F)C1=O	Mdm2 MdmX PPI 68 (no result: Gli-Sufu antag, aSyn 5UTR inh) | Mdm2 MdmX conf inactive | FLuc counter 56
COc1cccc(/C=N/NC(=O)c2[nH]nc3c2CCc2ccccc2-3)c1	Mdm2 MdmX PPI 56 | Mdm2 MdmX conf 61 | FLuc counter 44
N#C/C(=C\c1ccccc1)C(=O)OCC(=O)N1CCCC1	none (no result: CSC inhib)
Cn1c(SCC(=O)NC2CC2)nnc1-c1cccc(NC(=O)c2ccccc2F)c1	none
COc1ccc(S(=O)(=O)Nc2cc3c(cc2C(C)=O)OCO3)cc1	Mdm2 MdmX PPI 63.1 | Mdm2 MdmX conf 50.9 | FLuc counter 63.3
COC(=O)Nc1ccc(S(=O)(=O)N2CCCC(C(=O)N3CC(C)OC(C)C3)C2)cc1 (stereo not drawn)	none
O=c1c2sccc2nc(SCc2cc(=O)n3ccccc3n2)n1Cc1ccccn1	none (no result: Gli-Sufu antag)
CCC(C(=O)c1ccc(O)cc1)c1ccccc1 (stereo not drawn)	none
O=C(NCc1ccco1)c1sc(=S)n2c1[nH]c(=O)c1ccccc12	none
CC1(C)CNC(=O)c2sc(N3CCOCC3)nc2C1	none
Cc1cc(Nc2cc(Cl)nc(Sc3ccc(NC(=O)C4CC4)cc3)n2)n[nH]1	Mdm2 MdmX PPI 69 | Mdm2 MdmX conf 51 | FLuc counter 52
CC1CCN(CC(CS(=O)(=O)c2ccc([N+](=O)[O-])cc2)N2CCC(C)CC2)CC1 (stereo not drawn)	CSC inhib inconclusive, Mdm2 MdmX PPI 99.8 | Mdm2 MdmX conf 99.5 | FLuc counter 50.5
COc1ccccc1NC(=O)CC(c1ccc(OC(C)C)cc1)c1ccccc1OC (stereo not drawn)	none
CSc1ncc(C(=O)Nc2ccc(C(C)=O)cc2)c(C)n1	none
O=C(CCCOc1ccc(Cl)cc1)N1CCCCC1	none
O=C(NCc1nc(-c2ccc(C(F)(F)F)cc2)no1)Nc1ccc(OC(F)(F)F)cc1	CSC inhib 109.2, Mdm2 MdmX PPI 89.1 | Mdm2 MdmX conf inactive
N#Cc1cc([N+](=O)[O-])ccc1NC(=O)CSc1n[nH]c(=O)[nH]c1=O	none (no result: aSyn 5UTR inh)
CC(C)C1C(C#N)=C(N)Oc2n[nH]c(-c3ccc4ccccc4c3)c21 (stereo not drawn)	Mdm2 MdmX PPI 57 | Mdm2 MdmX conf 63 | FLuc counter 50
CCCNC(=O)c1ccc(S(=O)(=O)c2ccc(OC)cc2)c([N+](=O)[O-])c1	Mdm2 MdmX PPI 87 | Mdm2 MdmX conf 53 | FLuc counter inactive
Cc1ccc(N=Nc2c(N)nn3c(N)c(C#N)c(C)nc23)cc1	Mdm2 MdmX PPI 61.4 | Mdm2 MdmX conf 59.1 | FLuc counter 48.5
COc1cccc(/C=C2\SC(=S)N(CCCC(=O)N3CCCCC3CCO)C2=O)c1 (stereo not drawn)	Mdm2 MdmX PPI 77.8 | Mdm2 MdmX conf 61.5 | FLuc counter inactive
